Inconclusive results are not listed. Active and inactive are the calls of the source. Unless noted, no rule for the calls is given here.

Consider 8 molecules from PubChem BioAssay (NCATS).

A short description of assay [1]: qHTS profiling of the MIPE4 collection as inhibitors of Plasmodium falciparum (3D7) proliferation (AID 743344).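 Also: scaled between DMSO vehicle wells and 0.29 µM artemisinin as full inhibition.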 Conditions: P. falciparum 3D7 in erythrocytes, SYBR Green DNA fluorescence, 72 h; at 28.5 µM unless noted. The procedure, abridged: (§1)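 Parasite DNA was quantified by SYBR Green I fluorescence (ex 485, em 535 nm) after overnight lysis in saponin/Triton buffer at room temperature. Cultures at 0.3% parasitemia and 2.5% hematocrit were first exposed to compound for 72 h at 37 C; signals were normalised to artemisinin (0.29 uM) and vehicle wells.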

The nature of assay [2]: qHTS profiling of the MIPE4 collection as inhibitors of Plasmodium falciparum (DD2) proliferation (AID 743345). Conditions: P. falciparum Dd2 in erythrocytes, SYBR Green DNA, 72 h; at 28.5 µM unless noted. The procedure, abridged: as §1
Assay [3] in a line: qHTS profiling of the MIPE4 collection as inhibitors of Plasmodium falciparum (HB3) proliferation (AID 743347).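 Also: plate controls were DMSO vehicle wells for no effect and artemisinin wells for full effect.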 Conditions: P. falciparum HB3 in erythrocytes, SYBR Green DNA, 72 h; at 28.5 µM unless noted. The method, boiled down: as §1
Assay [4] can be described thus: High-throughput drug toxicity screening in the BPDCN cell line Gen2.2 (AID 1224824).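 Also: cells exposed to compounds for 48 h before reading.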 The settings on record: Gen2.2 BPDCN cells; at 45.8 µM (top of the series) unless noted. The method, boiled down: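 Seed 500 exponentially growing Gen2.2 cells/well; add compounds by pin tool; incubate 48 h, 37 °C, 5% CO2; add CellTiter-Glo, 15 min RT; read luminescence. % activity vs DMSO (100%) and bortezomib (0%).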

Assay [5] is described as follows: High-throughput drug toxicity screening in the BPDCN cell line Cal-1 (AID 1224825). Conditions: Cal-1 BPDCN cell viability, qHTS; at 45.8 µM (top of the series) unless noted. The procedure, abridged: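 Percent activity derived from CellTiter-Glo luminescence, scaling DMSO to 100% and 9.2 uM final bortezomib to 0%. BPDCN Cal-1 cells (500/well, RPMI plus 10% FBS) incubated with compounds 48 hours at 37C before reading.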
(In qHTS, concentration-response curves come from the screen itself.)

The nature of assay [6]: qHTS assay for measurement of the activity of small molecule inhibitors on Zika virus induced Caspase-3 activity in human iPSC derived neural progenitor cells (hNPCs) (AID 1224857; active = well fitted inhibition curve with a large enough effect; also: % of control where 0% means no effect; nearly all actives have a fitted effect of over 65% in size). The method, boiled down:
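Cells were plated at 350 per well and grown 16 to 20 hours. Compound pretreatment lasted one hour, after which ZIKV (2 FFU/cell) was added for 6 hours. Percent inhibition was normalized between uninfected and infected controls.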

Assay [7] can be described thus: qHTS assay for measurement of the activity of small molecule inhibitors on Zika virus induced Caspase-3 activity in human astrocytoma cells (AID 1224859; active = well fitted inhibition curve with a large enough effect;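 also: plate controls were ZIKV-infected untreated cells for no effect and uninfected cells for full effect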). The procedure, abridged: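 Percent inhibition of virus-induced caspase-3/7 signal is calculated against uninfected and ZIKV-infected control cells. Cells are SNB-19, infected at 2 FFU/cell for 6 h after 1 h compound exposure.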

Assay [8] can be described thus: qHTS profiling of the MIPE4 collection as inhibitors of Plasmodium falciparum (DD2) proliferation (Rep 2) (AID 743346). Conditions: P. falciparum Dd2 in erythrocytes, SYBR Green DNA, 72 h; at 28.5 µM unless noted. The method, boiled down: as §1

Consider `CO[C@H]1/C=C\O[C@@]2(C)Oc3c(C)c(O)c4c(O)c(c5c(nc6cc(C)ccn65)c4c3C2=O)NC(=O)C(C)=CC=C[C@H](C)[C@H](O)[C@@H](C)[C@@H](O)[C@@H](C)[C@H](OC(C)=O)[C@H]1C`, for which the parasite growth, % of DMSO control in assay [1] was 11%. The molecule also came in with a parasite growth remaining, % of DMSO control (lower = more inhibition) in assay [2] of 31.8%. In assay [3], the growth, % of control came to 5.21%. For the same molecule, the cell viability, % of control (lower = more cytotoxic) in assay [4] amounted to 4.46%. The molecule further yielded a viability (% of control) in assay [5] of 32.4%. Also, the Potency entry in assay [6] and in assay [7] was “inactive” throughout.
Turning to `Cc1ccccc1-n1c(Cn2nc(-c3cccc(O)c3)c3c(N)ncnc32)nc2cccc(C)c2c1=O`, the parasite growth, % of DMSO control in assay [1] worked out at 6.67%. Moreover, in assay [2], the parasite growth remaining, % of DMSO control (lower = more inhibition) was 8.31%. This molecule displayed a parasite growth, % of control (lower = inhibition) in assay [8] of 15%. In assay [3], this molecule showed a growth, % of control of 9.11%. Besides, in assay [4], the cell viability, % of control (lower = more cytotoxic) was determined as 5.88%. Besides, the viability (% of control) in assay [5] stood at 10.5%. The Potency entry in assay [6] and in assay [7] was “inactive” in each case.
In assay [1], `CO[C@H]1O[C@@H]2O[C@@]3(C)CC[C@@H]4[C@@H](C)CC[C@@H]([C@H]1C)[C@@]24OO3` had a parasite growth, % of DMSO control of 20.7%. The same molecule had a parasite growth remaining, % of DMSO control (lower = more inhibition) in assay [2] of 7.38%. Besides, the growth, % of control in assay [3] was determined as 46%. Moreover, the cell viability, % of control (lower = more cytotoxic) in assay [4] is 62.1%. This molecule came in with a viability (% of control) in assay [5] of 31.3%. Also, the Potency entry in assay [6] and in assay [7] was “inactive” each time.
In assay [1], `CON(C)C(=O)N1N=C(c2cc(F)ccc2F)S[C@]1(CCCN)c1ccccc1` yielded a parasite growth, % of DMSO control of 13.1%. In assay [2], this molecule gave a parasite growth remaining, % of DMSO control (lower = more inhibition) of 10.1%. This molecule also came in with a parasite growth, % of control (lower = inhibition) in assay [8] of 18.3%. In assay [3], this molecule gave a growth, % of control of 8.3%. For the same molecule, in assay [4], the cell viability, % of control (lower = more cytotoxic) was 16.8%. Moreover, the viability (% of control) in assay [5] is 7.01%. The Potency entry in assay [6] and in assay [7] was “inactive” each time.
For `CC[C@H](CC#N)OC(=O)N[C@@H](C)c1cccc(NC(=O)Nc2ccc(-c3cnco3)c(OC)c2)c1`, in assay [1], the parasite growth, % of DMSO control is 12.8%. For the same molecule, in assay [8], the parasite growth, % of control (lower = inhibition) stood at 17.5%. The growth, % of control in assay [3] was 9.12%. Further, in assay [4], the cell viability, % of control (lower = more cytotoxic) amounted to 74.3%. The viability (% of control) in assay [5] stood at 18.6%. The Potency result in assay [6] and in assay [7] was “inactive” throughout.
In assay [1], `COc1c(C)c2c(c(O)c1CC=C(C)CCC(=O)OCCN1CCOCC1)C(=O)OC2` showed a parasite growth, % of DMSO control of 16.6%. This molecule yielded a parasite growth, % of control (lower = inhibition) in assay [8] of 15.1%. This molecule registered a growth, % of control in assay [3] of 9.76%. For the same molecule, the cell viability, % of control (lower = more cytotoxic) in assay [4] is 164%. This molecule also returned a viability (% of control) in assay [5] of 13.5%. The Potency result in assay [6] and in assay [7] was “inactive” each time.
The molecule `CC1(C)CC(=O)c2c(C(F)(F)F)nn(-c3ccc(C(N)=O)c(NC4CCC(O)CC4)c3)c2C1` (centres undefined) returned a parasite growth, % of DMSO control in assay [1] of 5.39%. For the same molecule, in assay [2], the parasite growth remaining, % of DMSO control (lower = more inhibition) was determined as 8.63%. Moreover, the growth, % of control in assay [3] was 3.53%. For the same molecule, the cell viability, % of control (lower = more cytotoxic) in assay [4] stood at 8.13%. Also, the viability (% of control) in assay [5] came out at 13.5%. Further, the Potency result in assay [6] and in assay [7] was “inactive” in each case.
As for `OC(c1cc(C(F)(F)F)nc2c(C(F)(F)F)cccc12)C1CCCCN1` (centres undefined), the parasite growth, % of DMSO control in assay [1] is 11%. The same molecule displayed a parasite growth remaining, % of DMSO control (lower = more inhibition) in assay [2] of 9.36%. The molecule also registered a parasite growth, % of control (lower = inhibition) in assay [8] of 23.2%. In assay [3], this molecule displayed a growth, % of control of 61.8%. In addition, the cell viability, % of control (lower = more cytotoxic) in assay [4] was determined as 9.36%. In addition, in assay [5], the viability (% of control) stood at 7.54%. The Potency result in assay [6] and in assay [7] was “inactive” each time.
